Measured values reported in PubChem BioAssay (EPA / NIEHS).
Records with an inconclusive call do not appear. Calls of active or inactive are those of the source. How the source made its calls, unless noted: active means hit-call score of the fitted dose curve at least 0.9, where 1 is the maximum; inconclusive means response in the unintended direction; inactive means score below 0.9.

Tests used:
[1] = ATG_TCF_b_cat_CIS: Attagene CIS-FACTORIAL HepG2 Assay for human T-Cell-Factor with beta-catenin (TCF/b-cat) (AID 2282965; active means hit-call score of the fitted dose curve at least 0.9, where 1 is the maximum; inactive means score below 0.9); conditions: HepG2 TCF/beta-catenin cis-reporter transcription, actives raise or lower the signal
Method in brief: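 Endogenous TCF/LEF activity read as reporter transcript level via RT-PCR and capillary electrophoresis fluorescence in transfected HepG2, 24 h exposure; gain or loss of signal fitted against DMSO controls.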

[2] = ATG_TAL_CIS: Attagene CIS-FACTORIAL HepG2 Assay for human TAL Basal Promoter (AID 2282966; active means hit-call score of the fitted dose curve at least 0.9, where 1 is the maximum; inactive means score below 0.9;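 further: background control endpoint measuring basal TAL promoter reporter mRNA not a specific factor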); conditions: HepG2 Attagene cis-factorial TAL promoter reporter; actives raise or lower the signal
Method in brief: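 Readout: reporter mRNA, fluorescence by CE. System: HepG2, transient multi-reporter transfection, endogenous TF activity. Exposure: 24 h. Analysis: bidirectional, DMSO-normalized; background control.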

[3] = ATG_TGFb_CIS: Attagene CIS-FACTORIAL HepG2 Assay for human Transforming Growth Factor (TGF) (AID 2282967; active means hit-call score of the fitted dose curve at least 0.9, where 1 is the maximum; inactive means score below 0.9); conditions: HepG2 Attagene CIS TGFb reporter, mRNA transcription; actives raise or lower the signal
Method in brief: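 HepG2 cells transiently transfected with cis-promoter-driven multiplexed reporter units; 24 h compound exposure. Reporter mRNA measured by RT-PCR, 6-FAM labeling, HpaI digestion and capillary electrophoresis; bidirectional fit versus DMSO baseline.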

[4] = ATG_VDRE_CIS: Attagene CIS-FACTORIAL HepG2 Assay for human Vitamin D Receptor Element (VDRE) (AID 2282968; active means hit-call score of the fitted dose curve at least 0.9, where 1 is the maximum; inactive means score below 0.9); conditions: HepG2 VDRE cis-reporter transcription, actives raise or lower the signal
Method in brief: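 Reporter mRNA induction, quantified by capillary electrophoresis of fluorescently labelled RT-PCR products, was read 24 h after dosing HepG2 cells carrying transiently transfected cis-regulated reporter units; gain or loss relative to DMSO.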

[5] = target: Nuclear receptor subfamily 1 group I member 3 (Homo sapiens) (UniProt Q14994); test: ATG_CAR_TRANS: Attagene TRANS-FACTORIAL HepG2 Assay for human Constitutive Androstane Receptor (CAR) (AID 2282969); conditions: HepG2 Attagene TRANS-FACTORIAL CAR reporter;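 further: activators raise reporter mRNA above DMSO so AC50 marks induction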
Sequence of Nuclear receptor subfamily 1 group I member 3 (Homo sapiens) (Q14994 whole entry, looked up, the tested form may be a part): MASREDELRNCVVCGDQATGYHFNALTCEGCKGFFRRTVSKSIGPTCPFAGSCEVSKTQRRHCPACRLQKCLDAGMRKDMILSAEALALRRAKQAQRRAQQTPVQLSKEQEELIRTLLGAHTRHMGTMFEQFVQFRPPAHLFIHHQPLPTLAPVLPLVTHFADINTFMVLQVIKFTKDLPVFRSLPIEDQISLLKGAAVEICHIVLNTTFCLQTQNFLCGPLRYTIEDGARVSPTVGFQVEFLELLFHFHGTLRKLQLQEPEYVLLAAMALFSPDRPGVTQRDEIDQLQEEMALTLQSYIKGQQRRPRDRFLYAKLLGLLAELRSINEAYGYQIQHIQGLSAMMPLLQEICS
Method in brief: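 Readout is reporter mRNA induction, quantified by fluorescent primer extension and capillary electrophoresis after RT-PCR. Cells were HepG2 transiently carrying chimeric NR-Gal4 constructs with GAL4-UAS reporters, treated for 24 h; activity scored upward from DMSO.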

[6] = target: Estrogen receptor (Homo sapiens) (UniProt P03372); test: ATG_ERa_TRANS: Attagene TRANS-FACTORIAL HepG2 Assay for human Estrogen Receptor alpha (ERa) (AID 2282970); conditions: HepG2 Attagene TRANS ERa GAL4 reporter, mRNA
Sequence of Estrogen receptor (Homo sapiens) (P03372 whole entry, looked up, the tested form may be a part): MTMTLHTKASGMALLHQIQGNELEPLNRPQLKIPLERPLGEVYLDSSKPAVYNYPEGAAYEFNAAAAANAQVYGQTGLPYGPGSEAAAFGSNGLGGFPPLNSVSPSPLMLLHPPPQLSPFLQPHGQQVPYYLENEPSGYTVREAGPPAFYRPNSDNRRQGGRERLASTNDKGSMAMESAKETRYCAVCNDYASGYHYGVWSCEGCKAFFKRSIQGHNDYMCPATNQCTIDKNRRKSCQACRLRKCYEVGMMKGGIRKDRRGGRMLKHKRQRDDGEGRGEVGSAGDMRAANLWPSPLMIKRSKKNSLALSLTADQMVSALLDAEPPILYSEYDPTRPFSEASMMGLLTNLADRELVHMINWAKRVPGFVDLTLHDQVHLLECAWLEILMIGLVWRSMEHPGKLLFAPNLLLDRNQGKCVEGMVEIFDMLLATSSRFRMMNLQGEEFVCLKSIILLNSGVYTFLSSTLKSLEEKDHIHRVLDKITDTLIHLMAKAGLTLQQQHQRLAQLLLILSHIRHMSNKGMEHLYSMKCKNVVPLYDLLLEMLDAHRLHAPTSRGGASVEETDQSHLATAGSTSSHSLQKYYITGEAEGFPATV
Method in brief: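 Transactivation via ERa-Gal4 chimera in HepG2; 24 hour incubation; reporter mRNA detected by fluorescence RT-PCR and capillary electrophoresis.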

[7] = target: X-box-binding protein 1 (Homo sapiens) (UniProt P17861); test: ATG_Xbp1_CIS: Attagene CIS-FACTORIAL HepG2 Assay for human X-box Binding Protein 1 (XBP1) (AID 2282972; active means hit-call score of the fitted dose curve at least 0.9, where 1 is the maximum; inactive means score below 0.9); conditions: HepG2 XBP1 cis-element reporter, Attagene multiplex; actives raise or lower the signal
Sequence of X-box-binding protein 1 (Homo sapiens) (P17861 whole entry, looked up, the tested form may be a part): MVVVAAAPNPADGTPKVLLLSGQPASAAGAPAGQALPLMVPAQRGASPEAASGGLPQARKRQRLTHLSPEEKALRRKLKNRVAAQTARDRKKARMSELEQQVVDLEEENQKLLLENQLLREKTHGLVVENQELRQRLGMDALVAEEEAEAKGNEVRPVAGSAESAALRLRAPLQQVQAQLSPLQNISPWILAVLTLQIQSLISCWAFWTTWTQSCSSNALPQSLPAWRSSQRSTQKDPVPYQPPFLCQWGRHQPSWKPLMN
Method in brief: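 Fluorescence-labelled cDNA fragments from reporter transcripts, separated by capillary electrophoresis, give the signal. Source: HepG2 cells transfected with promoter-driven reporter units, harvested 24 h post-dose. DMSO served as reference for bidirectional curve fitting.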

[8] = target: Estrogen-related receptor gamma (Homo sapiens) (UniProt P62508); test: ATG_ERRg_TRANS: Attagene TRANS-FACTORIAL HepG2 Assay for human Estrogen-Related Receptor gamma (ERRg) (AID 2282977); conditions: HepG2 Attagene TRANS reporter, ERRg transactivation;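 further: hits increase reporter signal over DMSO so potencies reflect activators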
Sequence of Estrogen-related receptor gamma (Homo sapiens) (P62508 whole entry, looked up, the tested form may be a part): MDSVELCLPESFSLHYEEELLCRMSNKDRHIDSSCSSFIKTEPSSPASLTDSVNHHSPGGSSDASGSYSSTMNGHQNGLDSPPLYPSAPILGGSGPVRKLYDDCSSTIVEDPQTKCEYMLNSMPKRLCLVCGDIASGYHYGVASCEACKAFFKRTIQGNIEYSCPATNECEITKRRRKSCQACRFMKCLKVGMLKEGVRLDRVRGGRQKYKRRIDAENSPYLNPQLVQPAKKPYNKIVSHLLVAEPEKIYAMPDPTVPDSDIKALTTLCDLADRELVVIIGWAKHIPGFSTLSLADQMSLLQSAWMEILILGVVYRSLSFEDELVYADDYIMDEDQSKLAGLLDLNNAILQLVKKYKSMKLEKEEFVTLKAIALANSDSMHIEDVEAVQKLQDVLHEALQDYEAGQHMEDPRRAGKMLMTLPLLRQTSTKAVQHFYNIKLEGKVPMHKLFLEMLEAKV
Method in brief: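 HepG2 cells transiently transfected with multiplexed GAL4-UAS reporter units driven by chimeric NR-Gal4 proteins; 24 h exposure. Reporter mRNA quantified by RT-PCR, fluorescent labelling, HpaI digestion and capillary electrophoresis; gain of signal vs DMSO.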

[9] = ATG_M_06_TRANS: Attagene TRANS-FACTORIAL HepG2 Assay for M06 Transcription Factor (Internal Marker) (AID 2282983); conditions: HepG2 Attagene TRANS M06 internal marker reporter
Method in brief: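 Measured by capillary electrophoresis of fluorescently labelled RT-PCR products, this endpoint reflects reporter mRNA in HepG2 cells harbouring exogenous NR-GAL4 reporter constructs after 24 h exposure, with DMSO as baseline.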

[10] = ATG_M_19_TRANS: Attagene TRANS-FACTORIAL HepG2 Assay for M19 Transcription Factor (Internal Marker) (AID 2282974); conditions: HepG2 Attagene TRANS-FACTORIAL M19 internal marker reporter
Method in brief: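 Using RT-PCR and capillary electrophoresis, reporter mRNA from transiently transfected human HepG2 cells was quantified following 24 h exposure; activity was fitted in the positive direction against DMSO.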

[11] = target: Glucocorticoid receptor (Homo sapiens) (UniProt P04150); test: ATG_GR_TRANS: Attagene TRANS-FACTORIAL HepG2 Assay for human Glucocorticoid Receptor (GR) (AID 2282978); conditions: HepG2 Attagene TRANS GR reporter, mRNA transcription;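 further: activators score as hits since higher reporter transcript over DMSO is fitted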
Sequence of Glucocorticoid receptor (Homo sapiens) (P04150 whole entry, looked up, the tested form may be a part): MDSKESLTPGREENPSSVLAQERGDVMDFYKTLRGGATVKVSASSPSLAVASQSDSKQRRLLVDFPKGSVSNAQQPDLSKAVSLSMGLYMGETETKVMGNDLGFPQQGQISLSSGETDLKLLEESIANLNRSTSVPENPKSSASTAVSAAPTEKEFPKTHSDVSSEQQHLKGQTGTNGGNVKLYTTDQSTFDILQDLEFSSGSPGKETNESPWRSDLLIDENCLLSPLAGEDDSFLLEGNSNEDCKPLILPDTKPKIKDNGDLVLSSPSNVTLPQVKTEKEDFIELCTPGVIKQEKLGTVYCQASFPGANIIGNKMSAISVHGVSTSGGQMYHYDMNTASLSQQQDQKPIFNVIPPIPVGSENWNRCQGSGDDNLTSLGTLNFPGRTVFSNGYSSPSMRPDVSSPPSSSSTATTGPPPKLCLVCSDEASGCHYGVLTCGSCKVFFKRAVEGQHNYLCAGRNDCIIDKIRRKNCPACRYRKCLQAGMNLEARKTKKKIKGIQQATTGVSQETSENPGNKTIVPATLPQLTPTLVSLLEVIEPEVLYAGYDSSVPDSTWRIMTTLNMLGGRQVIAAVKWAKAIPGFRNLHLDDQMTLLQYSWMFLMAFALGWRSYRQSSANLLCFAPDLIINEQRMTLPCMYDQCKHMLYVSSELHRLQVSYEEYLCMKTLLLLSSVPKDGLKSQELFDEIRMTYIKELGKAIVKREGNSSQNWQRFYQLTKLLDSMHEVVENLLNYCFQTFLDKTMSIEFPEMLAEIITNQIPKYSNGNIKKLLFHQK
Method in brief: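 Exogenous NR-GAL4 fusion activity was assessed through induced GAL4-UAS reporter transcripts in transfected human HepG2 cells, quantified after 24 h by RT-PCR and fluorescent capillary electrophoresis with DMSO as baseline.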

[12] = target: Bile acid receptor (Homo sapiens) (UniProt Q96RI1); test: ATG_FXR_TRANS: Attagene TRANS-FACTORIAL HepG2 Assay for Farnesoid X Receptor (FXR) (AID 2282979); conditions: HepG2 Attagene TRANS FXR-GAL4 reporter transcription;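 further: hits raise reporter mRNA above DMSO so AC50 marks FXR activation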
Sequence of Bile acid receptor (Homo sapiens) (Q96RI1 whole entry, looked up, the tested form may be a part): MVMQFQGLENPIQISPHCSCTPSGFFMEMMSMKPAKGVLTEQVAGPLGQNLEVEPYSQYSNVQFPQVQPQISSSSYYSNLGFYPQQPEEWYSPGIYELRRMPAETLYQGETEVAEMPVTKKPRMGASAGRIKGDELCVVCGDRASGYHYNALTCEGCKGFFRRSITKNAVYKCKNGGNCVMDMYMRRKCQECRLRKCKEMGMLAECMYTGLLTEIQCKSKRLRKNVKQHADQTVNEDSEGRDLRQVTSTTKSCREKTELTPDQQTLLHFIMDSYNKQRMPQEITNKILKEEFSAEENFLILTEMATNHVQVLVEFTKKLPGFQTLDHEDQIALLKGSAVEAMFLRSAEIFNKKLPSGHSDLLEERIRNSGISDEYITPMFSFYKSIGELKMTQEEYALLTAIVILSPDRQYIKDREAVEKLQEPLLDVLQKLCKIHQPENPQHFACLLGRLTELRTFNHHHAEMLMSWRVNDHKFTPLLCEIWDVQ
Method in brief: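 Chimeric FXR-GAL4 activity in transiently transfected human HepG2 liver cells is scored as induction of reporter mRNA after 24 h of dosing. Detection uses RT-PCR with fluorescent labelling and capillary electrophoresis, with DMSO serving as baseline.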

[13] = target: Oxysterols receptor LXR-beta (Homo sapiens) (UniProt P55055); test: ATG_LXRb_TRANS: Attagene TRANS-FACTORIAL HepG2 Assay for human Liver X Receptor beta (LXRb) (AID 2282981); conditions: HepG2 Attagene TRANS GAL4-LXRb reporter, mRNA
Sequence of Oxysterols receptor LXR-beta (Homo sapiens) (P55055 whole entry, looked up, the tested form may be a part): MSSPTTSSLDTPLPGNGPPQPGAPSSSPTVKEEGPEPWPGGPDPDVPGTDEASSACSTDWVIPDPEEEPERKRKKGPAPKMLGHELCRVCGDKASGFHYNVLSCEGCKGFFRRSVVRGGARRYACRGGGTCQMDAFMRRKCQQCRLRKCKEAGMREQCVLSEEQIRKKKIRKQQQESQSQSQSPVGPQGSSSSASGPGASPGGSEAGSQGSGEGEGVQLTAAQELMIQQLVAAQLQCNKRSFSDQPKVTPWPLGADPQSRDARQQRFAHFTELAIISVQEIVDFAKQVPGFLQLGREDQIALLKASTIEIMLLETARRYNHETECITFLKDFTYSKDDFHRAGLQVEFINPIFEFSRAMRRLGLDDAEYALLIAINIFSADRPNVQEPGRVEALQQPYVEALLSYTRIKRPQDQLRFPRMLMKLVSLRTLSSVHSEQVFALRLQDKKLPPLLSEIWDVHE
Method in brief: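 Transient transfection HepG2 (multiplexed RTUs, GAL4-UAS); NR-Gal4 chimera; 24 h exposure; RNA → RT-PCR → 6-FAM primer extension → HpaI → CE; increase vs DMSO.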

[14] = target: Hepatocyte nuclear factor 4-alpha (Homo sapiens) (UniProt P41235); test: ATG_HNF4a_TRANS: Attagene TRANS-FACTORIAL HepG2 Assay for human Hepatocyte Nuclear Factor 4 alpha (HNF4a) (AID 2282982); conditions: HepG2 HNF4a transactivation reporter, mRNA readout
Sequence of Hepatocyte nuclear factor 4-alpha (Homo sapiens) (P41235 whole entry, looked up, the tested form may be a part): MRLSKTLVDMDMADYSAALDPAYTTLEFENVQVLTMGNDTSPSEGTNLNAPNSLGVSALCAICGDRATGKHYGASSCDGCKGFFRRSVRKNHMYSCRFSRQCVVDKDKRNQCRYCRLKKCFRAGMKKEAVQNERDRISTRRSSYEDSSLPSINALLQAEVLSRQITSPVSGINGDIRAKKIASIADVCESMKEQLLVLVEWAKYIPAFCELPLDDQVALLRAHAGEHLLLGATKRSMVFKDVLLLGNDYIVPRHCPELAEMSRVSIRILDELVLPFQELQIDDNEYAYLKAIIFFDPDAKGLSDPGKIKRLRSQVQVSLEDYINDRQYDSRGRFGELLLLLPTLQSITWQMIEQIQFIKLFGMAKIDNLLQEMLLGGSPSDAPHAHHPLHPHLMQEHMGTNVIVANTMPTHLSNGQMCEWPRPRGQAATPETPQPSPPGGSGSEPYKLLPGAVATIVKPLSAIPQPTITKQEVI
Method in brief: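 Readout is fluorescent reporter-transcript fragments resolved by capillary electrophoresis after RT-PCR from HepG2 cells dosed for 24 h. Cells carried transfected GAL4-UAS reporter constructs measuring exogenous NR-GAL4 chimera activity; DMSO served as baseline.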

[15] = ATG_M_32_TRANS: Attagene TRANS-FACTORIAL HepG2 Assay for M32 Transcription Factor (Internal Marker) (AID 2282984); conditions: HepG2 Attagene TRANS M32 internal marker reporter
Method in brief: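 Measures reporter mRNA induction in human HepG2 liver cells after 24 h chemical treatment. Transcripts from transiently transfected GAL4-UAS reporter units are amplified, fluorescently labelled and sized by capillary electrophoresis; gain of signal relative to DMSO.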

[16] = target: Steroid hormone receptor ERR1 (Homo sapiens) (UniProt P11474); test: ATG_ERRa_TRANS: Attagene TRANS-FACTORIAL HepG2 Assay for human Estrogen-Related Receptor alpha (ERRa) (AID 2282971); conditions: HepG2 Attagene TRANS reporter, ERRa transactivation
Method in brief: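 HepG2 cells were transiently transfected with multiple GAL4-UAS reporter units, then dosed with compound for 24 h. Total RNA was reverse-transcribed, reporter cDNA PCR-amplified and fluorescently labelled, and fragments resolved by capillary electrophoresis; induction was compared with DMSO.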

[17] = target: Androgen receptor (Homo sapiens) (UniProt P10275); test: ATG_AR_TRANS: Attagene TRANS-FACTORIAL HepG2 Assay for human Androgen Receptor (AR) (AID 2282973); conditions: HepG2 Attagene TRANS-FACTORIAL AR reporter transcription
Sequence of Androgen receptor (Homo sapiens) (P10275 whole entry, looked up, the tested form may be a part): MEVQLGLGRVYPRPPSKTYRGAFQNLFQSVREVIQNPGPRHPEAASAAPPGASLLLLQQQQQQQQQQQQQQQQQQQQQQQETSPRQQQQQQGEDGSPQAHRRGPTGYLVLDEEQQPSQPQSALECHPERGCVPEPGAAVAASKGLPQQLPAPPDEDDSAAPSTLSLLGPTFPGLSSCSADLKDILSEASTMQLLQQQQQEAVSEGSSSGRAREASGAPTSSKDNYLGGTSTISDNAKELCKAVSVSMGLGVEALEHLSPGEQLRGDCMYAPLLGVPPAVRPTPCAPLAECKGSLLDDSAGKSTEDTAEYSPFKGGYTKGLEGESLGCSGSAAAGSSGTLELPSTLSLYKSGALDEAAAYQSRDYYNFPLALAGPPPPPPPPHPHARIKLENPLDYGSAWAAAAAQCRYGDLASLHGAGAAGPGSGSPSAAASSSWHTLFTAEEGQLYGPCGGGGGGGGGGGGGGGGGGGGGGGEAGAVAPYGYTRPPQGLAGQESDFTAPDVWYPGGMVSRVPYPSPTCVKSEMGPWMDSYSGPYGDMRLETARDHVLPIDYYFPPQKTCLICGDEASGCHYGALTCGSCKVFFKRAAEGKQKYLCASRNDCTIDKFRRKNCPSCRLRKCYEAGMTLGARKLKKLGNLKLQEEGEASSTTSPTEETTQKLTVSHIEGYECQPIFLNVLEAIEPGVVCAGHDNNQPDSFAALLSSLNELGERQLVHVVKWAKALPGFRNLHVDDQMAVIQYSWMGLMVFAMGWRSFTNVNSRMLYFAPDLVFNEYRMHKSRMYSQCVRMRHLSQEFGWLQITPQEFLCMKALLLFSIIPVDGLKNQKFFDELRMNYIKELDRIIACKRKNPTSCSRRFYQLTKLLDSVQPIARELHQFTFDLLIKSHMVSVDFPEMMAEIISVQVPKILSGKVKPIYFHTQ
Method in brief: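 Transfected HepG2, 24 h treatment, chimeric NR-Gal4 driving GAL4-UAS reporters. mRNA induction by RT-PCR/capillary electrophoresis fluorescence; DMSO as negative control and baseline.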

[18] = ATG_Hpa5_TRANS: Attagene TRANS-FACTORIAL HepG2 Assay for human GAL4-Hpa5 Hepatocyte Transcription Factor Basal Promoter (AID 2282975); conditions: HepG2 Attagene GAL4-Hpa5 transcription reporter;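 further: hits are increases in reporter mRNA over DMSO baseline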
Method in brief: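 Basal-promoter GAL4 background control within the HepG2 trans-factorial panel of transiently transfected reporter units. Reporter mRNA is measured 24 h after dosing by RT-PCR and capillary electrophoresis, fitted for gain of signal versus DMSO.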

SMILES: CCCCC(O)(Cn1cncn1)c1ccc(Cl)cc1Cl (stereo unspecified)
- outcome [1]: inactive
- outcome [2]: inactive
- outcome [3]: inactive
- AC50 [4]: 23.6 µM (active)
- outcome [5]: inactive
- AC50 [6]: 16.9 µM (active)
- outcome [7]: inactive
- outcome [8]: inactive
- outcome [9]: inactive

SMILES: CO/N=C(/C1=NOCCO1)c1ccccc1Oc1ncnc(Oc2ccccc2Cl)c1F
- outcome [1]: inactive
- outcome [2]: inactive
- outcome [3]: inactive
- outcome [5]: inactive
- outcome [6]: inactive
- AC50 [7]: 0.574 µM (active)
- outcome [10]: inactive
- outcome [11]: inactive
- outcome [12]: inactive
- outcome [13]: inactive
- outcome [14]: inactive
- outcome [15]: inactive

SMILES: CCC(C)n1c(=O)[nH]c(C)c(Br)c1=O (stereo unspecified)
- outcome [1]: inactive
- outcome [2]: inactive
- outcome [3]: inactive
- outcome [4]: inactive
- outcome [5]: inactive
- outcome [6]: inactive
- outcome [16]: inactive
- outcome [7]: inactive
- outcome [10]: inactive
- outcome [8]: inactive
- outcome [12]: inactive
- outcome [13]: inactive
- outcome [14]: inactive

SMILES: C=CCOC(=O)C(C)(C)OC(=O)c1cc(-n2c(=O)cc(C(F)(F)F)n(C)c2=O)ccc1Cl
- outcome [1]: inactive
- outcome [2]: inactive
- outcome [3]: inactive
- outcome [4]: inactive
- outcome [7]: inactive
- outcome [10]: inactive
- outcome [8]: inactive
- outcome [13]: inactive

SMILES: Clc1nc(Cl)nc(Nc2ccccc2Cl)n1
- outcome [1]: inactive
- outcome [2]: inactive
- outcome [3]: inactive
- outcome [4]: inactive
- outcome [7]: inactive
- outcome [10]: inactive
- outcome [13]: inactive

SMILES: CCOP(=O)(OCC)Oc1nc(Cl)c(Cl)cc1Cl
- outcome [1]: inactive
- outcome [2]: inactive
- outcome [3]: inactive
- AC50 [4]: 39.2 µM (active)
- AC50 [6]: 50 µM (active)
- outcome [7]: inactive
- outcome [17]: inactive
- outcome [10]: inactive
- outcome [18]: inactive
- outcome [11]: inactive
- outcome [13]: inactive
- outcome [9]: inactive
- outcome [15]: inactive

SMILES: COc1ccc(-c2ccccc2)cc1NNC(=O)OC(C)C
- outcome [1]: inactive
- outcome [2]: inactive
- outcome [3]: inactive
- AC50 [4]: 7.63 µM (active)
- outcome [6]: inactive
- AC50 [7]: 50 µM (active)
- outcome [17]: inactive
- outcome [8]: inactive
- outcome [11]: inactive
- outcome [13]: inactive
- outcome [9]: inactive

SMILES: COCC(C)N(C(=O)CCl)c1c(C)csc1C (stereo unspecified)
- outcome [1]: inactive
- outcome [2]: inactive
- outcome [3]: inactive
- AC50 [4]: 1.84 µM (active)
- outcome [6]: inactive
- outcome [7]: inactive
- outcome [13]: inactive
- outcome [9]: inactive
- outcome [15]: inactive

SMILES: COC(=O)NC(=S)Nc1ccccc1NC(=S)NC(=O)OC
- outcome [1]: inactive
- outcome [2]: inactive
- outcome [3]: inactive
- AC50 [4]: 50 µM (active)
- outcome [6]: inactive
- outcome [7]: inactive
- outcome [18]: inactive
- outcome [11]: inactive
- outcome [13]: inactive
- outcome [14]: inactive

SMILES: O=C1C2CC=CCC2C(=O)N1SC(Cl)(Cl)Cl (stereo unspecified)
- outcome [1]: inactive
- outcome [2]: inactive
- outcome [3]: inactive
- outcome [4]: inactive
- outcome [5]: inactive
- outcome [6]: inactive
- outcome [16]: inactive
- outcome [7]: inactive
- outcome [10]: inactive
- outcome [18]: inactive
- outcome [8]: inactive
- outcome [13]: inactive
- outcome [14]: inactive
- outcome [15]: inactive
